Sampled rows, rich in hits. Any-hit rate of the full collection: about 3.8%.
PLK1 PBD inh: blocks phosphopeptide binding to human PLK1 polo-box domain | P53350 | Plk1 PBD binding of FITC phosphopeptide, fluorescence polarization | Potency, µM, without a hit: max response, negative = inhibition, hits mostly inhibitors | hit rate 2.8% among 360,000; further: potency means the concentration at half of the fitted maximal effect; series mostly up to about 57 µM; on the % scale 0 is the no-effect control and ±100 the full control effect; nearly all actives have a fitted effect of over 65% in size
KCNH2 3.1 inh: inhibitors of human KCNH2 3.1 potassium channel isoform. activity change, % (tested at about 1.8 µM). U2OS KCNH2 3.1, thallium flux FluxOr; active compounds read low. hit rate 0.95% among 340,000;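 active means maximum activity change below -70%; inconclusive means maximum activity change from -70% to -50%; inactive means maximum activity change above -50%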;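 further: thallium influx rate constant from kinetic fluorescence after stimulation buffer; on the % scale 0 is the no-effect control and ±100 the full control effect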
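Steps: virus added to U2OS suspension (4 h, RT, dark); medium with 10% FBS added, cells plated, 37 C overnight; FluxOr/Red40 loading buffer 45 min RT; stimulation buffer, 2 min kinetic read; rate constant normalized.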
MBNL1-CUG inh: inhibitors of human MBNL1 binding to CUG repeat RNA. Q9NR56. hit rate 0.036% among 280,000. TR-FRET MBNL1-His/biotin-(CUG)12 binding, 665/545 ratio. Potency, µM (highest dose often 57.5 µM), for inactives: at the highest dose activity change, negative = inhibition, usual class: inhibitors; active means well fitted inhibition curve with a large enough effect in the signal ratio, with a control signal flat, not every such curve was filed as active; inconclusive means small, poorly fitted or top-dose-only effect, or effect the other way, or a change in a side signal; inactive means no such curve, though single readings can be large or run the other way; the % refers to the signal ratio; further: potency means the concentration at half of the fitted maximal effect; on the % scale 0 is the no-effect control and ±100 the full control effect
Target sequence (Q9NR56 whole entry, looked up): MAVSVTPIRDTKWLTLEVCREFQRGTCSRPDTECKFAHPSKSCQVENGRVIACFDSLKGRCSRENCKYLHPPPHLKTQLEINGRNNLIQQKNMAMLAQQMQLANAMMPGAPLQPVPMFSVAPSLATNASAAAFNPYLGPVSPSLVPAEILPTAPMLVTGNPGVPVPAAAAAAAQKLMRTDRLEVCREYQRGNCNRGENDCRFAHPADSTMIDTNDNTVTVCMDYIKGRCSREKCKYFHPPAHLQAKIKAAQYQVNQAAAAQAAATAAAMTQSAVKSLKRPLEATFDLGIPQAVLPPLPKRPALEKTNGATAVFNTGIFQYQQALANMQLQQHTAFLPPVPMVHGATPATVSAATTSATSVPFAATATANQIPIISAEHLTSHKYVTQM
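Ratiometric TR-FRET (665 over 545 nm, excitation 340 nm) tracks disruption of MBNL1-His/biotin-(CUG)12 complex after 60 min at room temperature, with compounds at 92 nM to 58 uM final.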
CBFb RUNX1 block: CBF-beta/RUNX1 interaction disruption. Q01196+Q13951. AlphaScreen CBFb-His/RUNX1-biotin binding, biochemical. Potency, µM (series often up to 59.8 µM), inactives show at the highest dose activity, negative = inhibition, most hits filed as inhibitors. 230,000 tested, under 10 active. AID 1477; further: % of control where 0% means no effect
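Proteins preincubated together for 20 min at RT before compound addition; 15 min later, nickel and streptavidin beads were added and left 90 min prior to AlphaScreen measurement.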
VDR inhibitor: vitamin D3 receptor (human) inhibition. P11473. VDR-SRC2-3 peptide fluorescence polarization, 2 h. Potency, µM, without a hit: max response, negative = inhibition, most hits filed as inhibitors. hit rate 0.93% among 400,000. AID 504847; further: potency means the concentration at half of the fitted maximal effect; on the % scale 0 is the no-effect control and ±100 the full control effect
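Two reagent solutions held at 4 deg C in the dark were dispensed, compounds pinned at 23 nl, and the mixture incubated 2 h at room temperature. Read-out: fluorescence polarization of VDR–SRC2-3 peptide binding.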
KCNH2 WT inh: KCNH2 (human, wildtype) channel inhibition. Q12809. U2OS, BacMam KCNH2, thallium flux FluxOr; active compounds read low. activity change, % at 1.84 µM. hit rate 0.37% among 340,000. AID 720551;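 active means maximum activity change below -70%; inconclusive means maximum activity change between -70% and -50%; inactive means maximum activity change above -50%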; further: on the % scale 0 is the no-effect control and ±100 the full control effect
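U2OS cells were transduced with wild-type KCNH2 virus (2.03 x 10^8 / mL) for 4 h at room temperature, then cultured overnight at 37 C. Thallium flux was read with FluxOr dye. Rate constants were normalized to DMSO controls.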
Starred values were filed as active, the others as inactive; ! = not active in a repeat. Unless noted, the call rests on the fitted dose curve; in most records, active means well fitted curve in the direction sought with a large enough effect; inconclusive means small, poorly fitted or top-dose-only effect, or another doubt; inactive means no such curve, though single readings can be large; an effect the other way counts as inactive or inconclusive.

`O=C1C2C3C=CC(CNS(=O)(=O)c4ccccc4[N+](=O)[O-])(O3)C2C(=O)N1c1ccccc1` (centres undefined) gave PLK1 PBD inh 67µM*, KCNH2 3.1 inh 1, MBNL1-CUG inh 23%, CBFb RUNX1 block -5%, VDR inhibitor -13% and KCNH2 WT inh 1.
For COc1ccc(C2=Nn3c(nnc3-c3ccccc3O)SC2)c(OC)c1 the results were CBFb RUNX1 block 0%.
Screening O=C(CN1C(=O)c2ccccc2C1=O)NC1CCS(=O)(=O)C1 (centres undefined) returned PLK1 PBD inh -9%, KCNH2 3.1 inh -85* and KCNH2 WT inh 3.
Screening N#C/C(=C\c1cn(CCOc2ccccc2F)c2ccccc12)C(=O)NCc1cccs1 returned PLK1 PBD inh 12%, KCNH2 3.1 inh -4, CBFb RUNX1 block 4%, VDR inhibitor -12% and KCNH2 WT inh 3.
For COc1cc(SSc2cc(OC)cc([N+](=O)[O-])c2N)c(N)c([N+](=O)[O-])c1 the results were PLK1 PBD inh 0.67µM*, KCNH2 3.1 inh 8, MBNL1-CUG inh inconclusive, CBFb RUNX1 block -17%, VDR inhibitor 7.9µM* and KCNH2 WT inh 0.
For O=C(NCCc1ccccc1F)C1CCC(=O)N(Cc2ccccc2F)C1 (centres undefined) the results were PLK1 PBD inh 27µM*, KCNH2 3.1 inh 2, MBNL1-CUG inh 5%, VDR inhibitor -17% and KCNH2 WT inh -3.
S=c1nc(-c2ccccc2Cl)[nH][nH]1 was read as PLK1 PBD inh inconclusive, KCNH2 3.1 inh 14, MBNL1-CUG inh -6%, CBFb RUNX1 block 0%, VDR inhibitor -16% and KCNH2 WT inh 2.
Cc1ccc(S(=O)(=O)CCSc2cccc(C(=O)Nc3ccccc3C(=O)O)c2)cc1 was read as PLK1 PBD inh 1.7µM*, KCNH2 3.1 inh 18, CBFb RUNX1 block -6%, VDR inhibitor 79µM* and KCNH2 WT inh 6.
`O=C(Nc1ccc(Cl)cc1)Nc1cc(S(=O)(=O)N2CCOCC2)ccc1N1CCCC1` gave PLK1 PBD inh -11%, KCNH2 3.1 inh -17, MBNL1-CUG inh 2%, CBFb RUNX1 block -2%, VDR inhibitor -4% and KCNH2 WT inh 17.
CN(C)/[N+]([O-])=N/Oc1cc(ON=[N+]([O-])N2CCN(c3ncccn3)CC2)c([N+](=O)[O-])cc1[N+](=O)[O-] was read as CBFb RUNX1 block 2% and VDR inhibitor -25%.
Cc1cc(C)nc(N/N=C/C(Cl)=C/c2ccccc2)n1 was read as PLK1 PBD inh -9%, KCNH2 3.1 inh -83*, MBNL1-CUG inh inconclusive, CBFb RUNX1 block -3%, VDR inhibitor -3% and KCNH2 WT inh 7.
For CCOC(=O)C1(CCOc2ccccc2)CCN(Cc2cccc(OC)c2)CC1 the results were PLK1 PBD inh -16%, KCNH2 3.1 inh -116*, VDR inhibitor -2% and KCNH2 WT inh -96*.
COc1ccc(-n2c(=O)c3c(c4cc(OC)ccc4n3C)n(Cc3cc(C)ccc3C)c2=O)cc1 was read as VDR inhibitor 3%.
`O=C(CNC(=O)C1CCCCC1)OCC(=O)c1ccc(C2CCCCC2)cc1` gave VDR inhibitor -3%.
Screening COc1ccc(N(Cc2cccs2)C(=O)c2ccc(OC)c(Cl)c2)cc1 returned VDR inhibitor 0%.
Screening COCc1nnc(NC(=O)c2cc(OC)c(OC)cc2[N+](=O)[O-])s1 returned PLK1 PBD inh 30µM*, KCNH2 3.1 inh 36, MBNL1-CUG inh inconclusive, CBFb RUNX1 block -12%, VDR inhibitor -16% and KCNH2 WT inh -4.
For Cc1ccc(C2=NOC(=O)/C2=C\C=C\c2ccccc2)cc1 the results were PLK1 PBD inh 1.7µM*, KCNH2 3.1 inh 4, MBNL1-CUG inh -3%, CBFb RUNX1 block -16%, VDR inhibitor -2% and KCNH2 WT inh -9.
CCOc1ccc(/C=C/c2nc(C#N)c(NCCc3ccccc3)o2)cc1 was read as VDR inhibitor 13%.
`CC(C)(C)Nc1nc(Cl)nc(NC2CCCCC2)n1` gave PLK1 PBD inh -6%, KCNH2 3.1 inh 3, MBNL1-CUG inh -3%, VDR inhibitor -11% and KCNH2 WT inh -6.
`CCCN(c1ccc(C(C)C)cc1)S(=O)(=O)c1ccc2c(c1)oc(=O)n2CC(=O)OCC` gave VDR inhibitor 2%.
`COc1cc(C=O)ccc1Oc1nc(Nc2ccc(F)cc2F)nc(N2CCOCC2)n1` gave PLK1 PBD inh 21µM*, KCNH2 3.1 inh 11, CBFb RUNX1 block -4%, VDR inhibitor -24% and KCNH2 WT inh -2.
`CCOc1ccc(NC(=S)NCc2nc3ccccc3[nH]2)cc1` gave PLK1 PBD inh -25%, KCNH2 3.1 inh inconclusive, MBNL1-CUG inh -2%, CBFb RUNX1 block -1% and VDR inhibitor -15%.
O=C(O)CNC(=O)c1ccc(OC(F)F)cc1 was read as PLK1 PBD inh 1%, KCNH2 3.1 inh -24, MBNL1-CUG inh -11%, CBFb RUNX1 block 5%, VDR inhibitor 12% and KCNH2 WT inh -7.
Screening COc1cc(Cl)c(C)cc1NC(=O)CSc1nc2c(c(=O)[nH]1)CCC2 returned VDR inhibitor 6%.
`CN(Cc1ccco1)c1ncnc2ccc(-c3ccccc3Cl)cc12` gave VDR inhibitor 50µM*!.
For O=C(Nc1ccccc1C(=O)O)c1cccc(NS(=O)(=O)c2ccc(Br)cc2)c1 the results were PLK1 PBD inh 42µM*, KCNH2 3.1 inh -8, MBNL1-CUG inh -10%, VDR inhibitor inconclusive and KCNH2 WT inh -14.
`Fc1cccc(Cc2noc(CN3CCN(C4CCc5ccccc5C4)CC3)n2)c1` (centres undefined) gave PLK1 PBD inh 2%, KCNH2 3.1 inh -85*, MBNL1-CUG inh -10%, CBFb RUNX1 block 2%, VDR inhibitor -6% and KCNH2 WT inh -24.
O=c1cc(CO)oc(C(Nc2ccccn2)c2cccc(F)c2)c1O (centres undefined) was read as PLK1 PBD inh 24µM*, KCNH2 3.1 inh 1, MBNL1-CUG inh -4%, CBFb RUNX1 block 5%, VDR inhibitor 16µM* and KCNH2 WT inh 9.
